High-throughput results as filed in PubChem BioAssay.
Hits are enriched below; roughly 1.7% of the tested compounds scored in any of these assays.
VCAM1 TNFa inh – reduces TNF alpha induced VCAM1 expression in HUVEC. HUVEC TNFa-induced VCAM-1 immunofluorescence, high-content imaging. inhibition, % at 2 µM. hit rate 0.48% among 95,000. AID 802;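 active = inhibition above the batch mean plus 3 SD, with images confirmed as a hit by eye, cut at about 37% in these data; inconclusive = inhibition above that limit but hit not confirmed in images; inactive = inhibition not above that limit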
IL1B cytotox – HUVEC cytotoxicity counter-screen, IL-1B stimulated; HUVEC cell count loss, Hoechst imaging; cell count reduction, % at 2 µM; hit rate 0.41% among 94,000;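 active = cell count reduction more than 3 SD above the screen-wide mean, cut at about 70% in these data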
NFkB transloc inh – blocks IL-1B driven NFkB nuclear translocation in HUVEC cells; hit rate 0.43% among 94,000; HUVEC IL-1B NFkB p65 nuclear translocation imaging; inhibition, % at 2 µM; AID 796;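 active = inhibition above about 30% together with a positive call from visual inspection of the well image, limit read from the data; inconclusive = inhibition above a set limit but visual check negative; inactive = inhibition not above a set limit, visual check negative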;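 note: nuclear over cytoplasmic p65 intensity ratio measured by imaging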
HUVEC tox TNFa – toxic to HUVEC cells under TNF alpha stimulation. HUVEC TNFalpha-stimulated, Hoechst cell count, imaging. cell count reduction, % at 2 µM. hit rate 0.17% among 93,000;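 active = cell count reduction exceeding the screen mean by over 5 SD, scaled to untreated wells per plate, cut at about 78% in these data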;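 note: cells counted after 24 h of TNF alpha exposure following the 1 h pretreatment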
E-sel TNF inh – blocks E-selectin expression induced by TNF alpha | HUVEC TNFa-induced E-selectin immunofluorescence, high content | hit rate 0.71% among 120,000 | AID 1246 | inhibition, % at 2 µM;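 active = inhibition above the batch mean plus 3 SD, and confirmed as a hit on visual image review, cut at about 43% in these data; inconclusive = passes the inhibition cutoff but fails visual image review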
NFkB transloc pot – enhances IL-1B driven NFkB nuclear translocation; HUVEC IL-1B NFkB p65 nuclear translocation imaging; activation, % at 2 µM; hit rate 0.3% among 94,000;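 active = activation above 40%, about the mean plus 3 SD, also judged a hit on visual image review; inconclusive = activation above 40% but not a hit on visual review; inactive = activation not above 40% and no visual hit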;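 note: percent activation is computed from the nuclear over cytoplasmic p65 intensity ratio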
Of the large screens only hits and unclear results are named; the others gave an inactive call.

N#C/C(=C\c1ccccc1)c1nc2ncccc2[nH]1	none (no result: IL1B cytotox, NFkB transloc inh, NFkB transloc pot)
CC(C)(C)NC(=O)C(c1ccsc1)N(CCc1ccccc1)C(=O)Cn1nnc2ccccc21 (stereo unspecified)	NFkB transloc inh 58
O=C(COc1ccc(Br)cc1)NCc1ccccn1	NFkB transloc pot 40.9
O=C(O)C1C2C=CC(C2)C1C(=O)NCCCc1ccccc1 (stereo unspecified)	E-sel TNF inh 68 (no result: VCAM1 TNFa inh, IL1B cytotox, NFkB transloc inh, HUVEC tox TNFa, NFkB transloc pot)
COc1ccc(-c2cc(C(=O)Nc3cc(C)n(Cc4ccc(Cl)cc4)n3)no2)cc1OC	VCAM1 TNFa inh 51.5 (no result: E-sel TNF inh)
Cc1ccc(C)c(NC(=S)NC(NC(=O)Cc2cccc3ccccc23)C(Cl)(Cl)Cl)c1 (stereo unspecified)	VCAM1 TNFa inh 67.2 (no result: HUVEC tox TNFa)
CCOC(=O)C1=C(C)NC(C)=C(C(=O)OCC)C1C(=O)OCC(=O)N1CCC(C)CC1	none
CCN(CC)c1ccc2c(c1)oc(=O)c1c(Cl)cc(=O)oc12	none
Cc1ccccc1N1C(S)=C(C#N)C(=O)NC12CCCCC2	none (no result: VCAM1 TNFa inh, IL1B cytotox, NFkB transloc inh, HUVEC tox TNFa, NFkB transloc pot)
COC(=O)N1[C@H](C)C=C[C@]1(Cc1ccccc1)C(=O)O	E-sel TNF inh 96 (no result: VCAM1 TNFa inh, IL1B cytotox, NFkB transloc inh, HUVEC tox TNFa, NFkB transloc pot)
COc1ccc(CC(=O)Nc2ccc(-c3nnc(-c4ccccc4)o3)cc2)cc1OC	NFkB transloc inh 90.8
CCOC(=O)c1[nH]c2ccc(F)cc2c1NC(=O)CN1CCc2cc(OC)c(OC)cc2C1	NFkB transloc pot 47.6
CN(C)P(=NC(=O)COc1ccc(Cl)cc1Cl)(N(C)C)N(C)C	none (no result: E-sel TNF inh)
Cc1ccccc1C(=O)OC1OC(=O)C(Cl)=C1N1CCOCC1 (stereo unspecified)	none (no result: VCAM1 TNFa inh, IL1B cytotox, NFkB transloc inh, HUVEC tox TNFa, NFkB transloc pot)
O=C(Nc1ccc(-c2nc3cccnc3s2)cc1)c1ccco1	none (no result: VCAM1 TNFa inh, IL1B cytotox, NFkB transloc inh, HUVEC tox TNFa, NFkB transloc pot)
CCOC(=O)c1ccc(NC(=O)CN2CCN(c3ccccc3)CC2)cc1	none (no result: VCAM1 TNFa inh, HUVEC tox TNFa)
O=C(Nc1ccc2oc(-c3cccnc3)nc2c1)c1ccc([N+](=O)[O-])o1	E-sel TNF inh 97 (no result: VCAM1 TNFa inh, IL1B cytotox, NFkB transloc inh, HUVEC tox TNFa, NFkB transloc pot)
O=C(O)C1CCCN1S(=O)(=O)c1ccc(Br)s1 (stereo unspecified) (tested in a mixture with another compound)	E-sel TNF inh 89.5
Cc1cc(C)c(S(=O)(=O)N2CCC(C(=O)NCc3ccco3)CC2)c(C)c1	none
Cn1c(=O)c2sccc2n2c(CCCC(=O)NCc3ccc4c(c3)OCO4)nnc12	none
CC(C)CNc1nc(=S)nc(N(C)C)[nH]1	NFkB transloc inh 37.2
CCn1c(=O)cc(OCC(=O)NCc2ccco2)c2ccccc21	VCAM1 TNFa inh inconclusive, HUVEC tox TNFa 90.0 (no result: E-sel TNF inh)
O=c1ccc(Oc2nc(N3CCOCC3)nc(N3CCOCC3)n2)nn1-c1ccccc1	VCAM1 TNFa inh 98.7, HUVEC tox TNFa 89.6
CCOC(=O)CNC(=O)CSc1nnc(SCC(=O)NCC(=O)OCC)s1	NFkB transloc pot 54.4
O=C(COc1ccc(S(=O)(=O)Nc2ccccc2)cc1)N1CCOCC1	none (no result: VCAM1 TNFa inh, HUVEC tox TNFa)
COc1ccc(OC)c(-c2cc(C(=O)Nc3c(C)nn(Cc4ccc(Cl)cc4)c3C)no2)c1	none (no result: E-sel TNF inh)
O=C(CN1CCc2[nH]c3ccccc3c2C1)N1CCCCC1	none (no result: IL1B cytotox, NFkB transloc inh, E-sel TNF inh, NFkB transloc pot)
O=C(CCc1ccccc1)Nc1ncc2c(n1)CCCC2=O	E-sel TNF inh 72.4
Cc1ccc(C(=O)CN(C(=O)c2ccc(Cl)c(Cl)c2)N2C(=O)C3C4C=CC(C4)C3C2=O)cc1 (stereo unspecified)	none
Cc1cc(C)n(-c2nc3ccccc3nc2Nc2ccc3[nH]c(=O)[nH]c3c2)n1	none
O=C(Nc1c(-c2ccccc2)nc2ccccn12)c1ccco1	IL1B cytotox 93.5
COc1ccc(C(=O)C(CN2CCCC2)c2ccccc2)cc1 (stereo unspecified)	VCAM1 TNFa inh 83.8 (no result: E-sel TNF inh)
COc1cccc(-n2nc3c(-n4ncc(C#N)c4N)nnc(C)c3c2C)c1	NFkB transloc inh 46
CCCN(CC1CC1)C(=O)COC(=O)c1[nH]c(C)c(C(=O)OCC)c1C	none
COc1cc(S(=O)(=O)n2nc(C)cc2C)c(OC)cc1Cl	NFkB transloc inh 46.1
Cc1cnc(NC(=O)c2ccco2)s1	HUVEC tox TNFa 89.1 (no result: E-sel TNF inh)
COCCN(C(=O)CCC(=O)Nc1ccccn1)C(C(=O)NC1CCCC1)c1ccc(OC)cc1 (stereo unspecified)	E-sel TNF inh 100.0
COc1ccc(NC(=O)[C@H](CCS(C)(=O)=O)N2Cc3ccccc3C2=O)c(OC)c1	none
Cc1cc(C)n(-c2nc3ccccc3nc2N2CCCC2)n1	IL1B cytotox 80
Cc1ccc(C)c(NC(=S)NC(NC(=O)N(C)C)C(Cl)(Cl)Cl)c1 (stereo unspecified)	none
